Compound activity deposited in PubChem by National Center for Advancing Translational Sciences (NCATS).
Rows were chosen to be rich in hits. Some 2.6% of all compounds tested hit in one or more screens of this group.
ATXN viability – Viability Counterscreen for Primary qHTS for Inhibitors of ATXN expression | S2 cells (HEK-293 line with an ATXN2-luciferase reporter) viability, CellTiter-Fluor protease fluorescence, 24 h | Potency, µM (doses to about 56.7 µM), most hits filed as cytotoxic | 0.49% of 400,000 active | AID 651635, 2014; also: potency is read from the fitted curve at half-maximal effect; nearly all actives have a fitted effect of over 40% in size
HepG2 viability – qHTS for Inhibitors of TGF-b: Cytotox Counterscreen; HepG2 CAGA-GFP viability, ATP luminescence, 18 h; Potency, µM (top dose mostly 46.1 µM), for the others: top-dose activity change, negative = cytotoxicity, usual class: cytotoxic; 0.76% of 410,000 active; also: potency is read from the fitted curve at half-maximal effect
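CellTiter-Glo luminescence gave cytotoxicity after 18 hours at 37 degrees C. The cells were HepG2 CAGA-GFP in 1% FBS DMEM, stimulated with 500 pg/mL TGF-beta after compound addition. %Activity was normalised to no-cell wells (complete cell-killing) and DMSO (no toxicity), and curves were fitted and classified.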
ATXN2 expr inh – Primary qHTS for Inhibitors of ATXN expression; Potency, µM (titrated, usually from 57 µM), inactives show at the highest dose activity change, negative = inhibition, hits mostly inhibitors; 0.72% of 360,000 active; HEK-293 ATXN2-luciferase reporter, luminescence, 24 h; also: potency is read from the fitted curve at half-maximal effect; % is scaled to controls: 0 for no effect and ±100 for the full control effect; nearly all actives have a fitted effect of over 55% in size
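ATXN2-luciferase reporter cells (luciferase flanked by upstream and downstream ATXN2 gene portions) were treated 24 h at 37 °C with compounds at up to 57 uM. SteadyGlo luminescence gave expression; GF-AFC fluorescence gave viability.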
TGFb SMAD3 inh – qHTS for Inhibitors of TGF-b; 1.2% of 410,000 active; Potency, µM (highest dose often 46.1 µM), for the others: top-dose activity, negative = inhibition, usual class: inhibitors; HepG2 CAGA-GFP TGF-b/SMAD3 reporter, GFP fluorescence, 18 h; TGF-beta stimulated, 500 pg/mL final; also: potency is read from the fitted curve at half-maximal effect; % is scaled to controls: 0 for no effect and ±100 for the full control effect; nearly all actives have a fitted effect of over 65% in size
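Read-out: total well GFP (ex488/em500-530) summed from mean per-cell fluorescence. Cells: HEPG2 CAGA-GFP, 1% FBS DMEM, 18 h at 37 degrees C with 500 pg/mL final TGF-beta. Unstimulated wells served as the full-inhibition control; stimulated DMSO wells = 0%.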
uPA generation – qHTS for Inhibitors of Cell Surface uPA Generation | cell surface uPA generation assay, qHTS | AID 540303, 2011 | Potency, µM (highest dose often 38.3 µM), for inactives: at the highest dose activity change, negative = inhibition, hits mostly inhibitors | 0.31% of 330,000 active; active = well fitted inhibition curve with a large enough effect; inconclusive = small, poorly fitted or top-dose-only effect; inactive = no such curve, though single readings can be large or run the other way; tested in mouse RAW 264.7 cells; also: potency is read from the fitted curve at half-maximal effect; % is scaled to controls: 0 for no effect and ±100 for the full control effect; nearly all actives have a fitted effect of over 55% in size
Giardia killer – Small Molecules that selectively kill Giardia lamblia: qHTS | Giardia lamblia trophozoite viability | activity change, % at 7.66 µM, hits read low | 0.15% of 340,000 active | AID 540267, 2011; in the data active = activity change below about -80%; inconclusive = between about -30% and that limit;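 also: parasites exposed to compound for two days anaerobically before the ATP read; % is scaled to controls: 0 for no effect and ±100 for the full control effect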
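Each well holds 100 Giardia trophozoites and compound. After two days (48 hrs) at 37 deg C in anaerobic conditions, ATP is quantified by luminescence.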
* = called active by the depositor; i = inactive; ? = inconclusive; . = no result shown. Unless noted, calls follow the shape of the dose curve; as a rule, active = well fitted curve in the direction sought with a large enough effect; inconclusive = small, poorly fitted or top-dose-only effect, or another doubt; inactive = no such curve, though single readings can be large; an effect the other way counts as inactive or inconclusive.

SMILES	ATXN viability	HepG2 viability	ATXN2 expr inh	TGFb SMAD3 inh	uPA generation	Giardia killer
CCSc1nsc(NC(=O)Nc2cccc(OC)c2)n1	i	-30%	-27%	22µM*	5%	-8
COC1=C(C)C(=O)C2=C(C1=O)C1C3CC4=C(C(=O)C(OC)=C(C)C4=O)C(CNC(=O)C(C)=O)N3C(C#N)C(C2)N1C (stereo not given)	0.15µM*	7.1µM*	?	0.14µM*	-8%	-4
CCOC(=O)/C(=C\c1ccc([N+](=O)[O-])o1)NC(=O)c1ccccc1	?	11µM*	-21%	?	?	?
C/C=C(/C)C(=O)OC1CC(C)(C)C[C@H]2C3=CC[C@@H]4[C@@]5(C)CCC(O[C@@H]6O[C@@H](C(=O)O)[C@@H](O)C(O[C@@H]7OC[C@H](O)[C@@H](O)[C@@H]7O[C@@H]7OC(CO)C(O)[C@@H](O)[C@@H]7O)C6O[C@@H]6OC(CO)C(O)C(O)C6O)[C@@](C)(CO)[C@@H]5CC[C@]4(C)[C@]3(C)CC(O)[C@@]12CO (stereo not given in full)	32µM*	14µM*	0%	14µM*	-9%	-6
COc1cc(-c2nc3ccc4ccccc4c3c3c2CCC3)cc(OC)c1OC	i	-7%	-18%	6%	9%	-1
Cc1ccc(-c2n[nH]c3c2C(c2ccccc2Cl)N(c2ccc(C(=O)O)cc2)C3=O)cc1 (stereo not given)	?	4%	?	?	.	.
C=C1C(=O)C=C[C@]2(C)C[C@@H]3OC(=O)[C@](C)(O)[C@H]3C[C@@H]12	?	-70%	10µM*	?	?	6
COc1ccc2c(Sc3ccccc3)c(C(=O)NCCN(C)C)[nH]c2c1	i	-29%	-20%	-7%	.	.
Cc1cc(CNC(=O)c2cnn(-c3nccc(-c4cc(C)sc4C)n3)c2C2CC2)on1	i	.	.	.	.	.
Cc1ccc(C)c2c(C)ccnc12	.	8%	.	-1%	.	.
O=C(Nc1ccc(Nc2ccncc2)cc1)c1ccc([N+](=O)[O-])cc1	?	18µM*	.	18µM*	-12%	15
CCOc1cnn(-c2cc(Oc3ccc(C)cc3)ncn2)c(=O)c1Cl	i	3%	3%	-6%	0%	-10
C=C[C@H](CC(C)C)N(Cc1ccccc1)S(=O)(=O)N(Cc1ccccc1)[C@H](C=C)CC(C)C	.	10%	.	0%	.	.
Cc1ccc(S(=O)(=O)NNC(=O)c2ccc(C(=O)N(c3ccccc3)c3ccccc3)cc2)cc1	.	-17%	.	-23%	.	.
CC(O)(c1cccc(F)c1)c1nc(-c2csc3ccccc23)cs1 (stereo not given)	?	-66%	0%	13µM*	.	.
CCc1cc(C)cc(OCCOc2ccccc2/C=N/NC(C)=O)c1	i	-42%	.	?	?	60
CC1(C)CC2CC(C)(CN2S(=O)(=O)c2cccc(C(N)=O)c2)C1 (stereo not given)	i	-16%	.	-8%	15%	?
Cc1nn(-c2ccccn2)c2c1-c1nc(N)sc1CC2	.	-8%	.	-7%	.	.
c1ccc(CCNc2nc3ccccc3n3nnnc23)cc1	i	6%	15%	27%	0%	8
O=C(Nc1nc(-c2ccccn2)cs1)c1ccccc1-n1cnnn1	?	-10%	10µM*	?	-12%	-10
N#CCCn1cc(C(=O)Nc2ccc([N+](=O)[O-])cc2)c(-c2cc3ccccc3o2)n1	25µM*	-42%	.	?	-13%	5
CC(=NNc1nc2ccccc2o1)c1ncccn1	?	-37%	?	?	-8%	-1
CN(C)c1c(Cl)cc(/C=C/c2ccnc3ccccc23)cc1Br	.	-26%	.	?	.	.
Cc1cccc(C)c1NC(=O)CN(C)C(=O)c1cccc(S(=O)(=O)N2CCN(c3ccc(F)cc3)CC2)c1	i	-21%	?	0%	-7%	9
C1=C(c2ccc3c(c2)CN(Cc2cccn2-c2ncccn2)CCO3)Cc2ccccc21	i	.	.	.	.	.
SMILES	ATXN viability	HepG2 viability	ATXN2 expr inh	TGFb SMAD3 inh	uPA generation	Giardia killer
CC(=O)OCC1=C(C(=O)O)N2C(=O)C(NC(=O)c3ccc(F)cc3)C2SC1 (stereo not given)	14µM*	4%	.	-5%	18%	10
C(=C\c1nccc2c1[nH]c1ccccc12)/c1ccccc1	.	20µM*	.	?	-2%	?
COc1ccc(-c2nnc(Sc3nc4ccccc4o3)c3ccccc23)cc1	i	13µM*	-3%	13µM*	?	-4
CCCCCn1c(CN2CCN(c3cccc(Cl)c3)CC2)nc2c1c(=O)[nH]c(=O)n2C	?	-71%	25µM*	?	?	-11
Cc1ccnc2c(Cl)cccc12	.	-25%	.	?	.	.
Cc1cccc(N(Cc2ccccc2)C(=O)CCl)c1	0.53µM*	-85%	0.75µM*	?	-21%	-13
COc1ccc(CN(CCC(c2ccc3c(c2)OCO3)c2ccccc2OC)C(C)=O)cc1 (stereo not given)	.	-31%	.	13µM*	.	.
Cc1ccc(Cn2c(=N)n(CC(=O)c3ccc([N+](=O)[O-])cc3)c3ccccc32)cc1	.	-25%	20µM*	-22%	-2%	-10
CN(Cc1nccs1)C(=O)c1cc(COc2cccc3cnccc23)on1	?	-23%	.	-8%	?	-11
O=c1c(Cc2ccccc2)c(O)c2cccc3c4c(n1c23)CCCC4	?	-34%	-6%	14µM*	-5%	4
O=C(NCCCc1nc2ccccc2n1Cc1ccccc1)C1CCCCC1	?	-35%	?	?	.	.
Cc1ccc(NC(=O)c2cc(S(=O)(=O)NC3CCCCC3)ccc2F)cc1Cl	.	10µM*	.	10µM*	.	.
c1ccc(N(c2ccccc2)c2nc(-n3ccnc3)nc(-n3ccnc3)n2)cc1	i	-15%	-2%	?	10%	-6
CCOc1ccc(S(=O)(=O)Nc2cccc(-c3ccc(OCC)nn3)c2)cc1	?	-25%	0%	0%	.	.
CN(C)CCCNC(=O)c1ccc(-c2nc(-c3ccc(Cl)cc3)cs2)cc1	20µM*	16µM*	?	?	10%	-12
